PAD4 inh: human PAD4 inhibitors, primary screen, biochemical, fluorescence polarization, 1536-well format; 0.41% of 330,000 active; inhibition, % at 6.36 µM; recombinant PAD4, RCA probe fluorescence polarization;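 active = percent inhibition above a cutoff equal to the mean of all tested compounds plus 3 SD, cut at about 15% in these data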;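 note: 0% = PAD4 with RCA probe and DMSO and 100% = probe without PAD4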
GSTO1 inh: inhibitors of recombinant GSTO1, primary screen, counter-screen for RBBP9 inhibitor project, biochemical, fluorescence polarization. Glutathione S-transferase omega-1 (Homo sapiens), P78417. activity-based probe fluorescence polarization. inhibition, % at 5.96 µM. 1.1% of 300,000 active. AID 1974, 2009;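 active = inhibition above the campaign mean inhibition plus 3 SD, cut at about 35% in these data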;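 note: 0% = GSTO1-1 with DMSO and 100% = wells lacking GSTO1-1 enzyme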
Target sequence (P78417 whole entry, looked up): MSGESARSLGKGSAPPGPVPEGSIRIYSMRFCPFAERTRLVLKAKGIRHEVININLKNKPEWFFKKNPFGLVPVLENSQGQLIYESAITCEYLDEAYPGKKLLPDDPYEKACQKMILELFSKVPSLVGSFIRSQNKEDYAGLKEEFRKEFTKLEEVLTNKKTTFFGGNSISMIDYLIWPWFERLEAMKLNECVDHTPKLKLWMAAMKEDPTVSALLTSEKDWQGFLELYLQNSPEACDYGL
pPAFAH FP inh: pPAFAH enzyme inhibitors, primary screen, biochemical, fluorescence polarization, human. 1.5% of 330,000 active. recombinant pPAFAH, FP-rhodamine probe fluorescence polarization. inhibition, % at 3.39 µM. AID 463082, 2010;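 active = inhibition above the mean inhibition across the screen plus 3 SD, cut at about 25% in these data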;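 note: inhibitors block binding of the rhodamine activity-based probe so polarization drops; 0% = enzyme with DMSO and 100% = wells lacking pPAFAH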
Target sequence (Q13093 whole entry, looked up): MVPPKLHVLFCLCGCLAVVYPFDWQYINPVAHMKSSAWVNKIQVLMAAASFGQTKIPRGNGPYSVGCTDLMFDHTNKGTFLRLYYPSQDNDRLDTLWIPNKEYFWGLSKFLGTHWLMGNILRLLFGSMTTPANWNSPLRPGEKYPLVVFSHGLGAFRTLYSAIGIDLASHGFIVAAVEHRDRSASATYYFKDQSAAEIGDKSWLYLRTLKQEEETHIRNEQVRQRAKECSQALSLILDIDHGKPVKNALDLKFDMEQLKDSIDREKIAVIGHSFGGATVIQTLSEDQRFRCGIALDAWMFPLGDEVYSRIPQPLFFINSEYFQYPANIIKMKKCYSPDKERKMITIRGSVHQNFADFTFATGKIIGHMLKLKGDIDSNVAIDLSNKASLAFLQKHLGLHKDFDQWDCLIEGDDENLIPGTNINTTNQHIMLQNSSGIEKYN
Fam108B counter: mouse Fam108B serine hydrolase inhibitors, primary screen, counter-screen for RBBP9 inhibitor project, biochemical, fluorescence polarization | recombinant Fam108B, FP-Rh probe fluorescence polarization | 0.33% of 300,000 active | AID 1947, 2009 | inhibition, % at 9.51 µM;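 active = inhibition above the screen mean inhibition plus 3 SD, computed separately per campaign, cut at about 18% in these data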;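 note: inhibitors lower polarization as less probe binds the enzyme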
PME-1 inh: PME-1 inhibitors via competitive probe labeling, primary screen, biochemical, fluorescence polarization, FP-Rh probe, HTS. Protein phosphatase methylesterase 1 (Homo sapiens), Q9Y570. recombinant PME-1. inhibition, % at 5.9 µM. 0.53% of 320,000 active;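 active = inhibition above the campaign mean of all compounds plus 3 SD, cut at about 26% in these data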;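 note: competitive labeling of PME-1 active site by serine hydrolase directed probe; 0% = PME-1 with DMSO and 100% = wells lacking PME-1 enzyme; inhibitors block probe labeling so polarization falls and inhibition rises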
Fam108b inh conf: mouse Fam108b serine hydrolase inhibitors, confirmation, counter-screen for RBBP9 inhibitor project, biochemical, fluorescence polarization, triplicate | shares compounds with Fam108B counter | recombinant Fam108b, FP-Rh probe fluorescence polarization | inhibition, % at 9.51 µM | 44% of 930 active | AID 1978, 2009;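 active = inhibition above a limit from the primary screen, the mean over all compounds plus 3 SD, cut at about 19% in these data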;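 note: 0% = median of active Fam108b wells and 100% = catalytically dead S170A mutant; inhibitors free the probe so polarization falls as inhibition rises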
Fam108b inh: inhibition of mouse Fam108b by HTS hits, late-stage follow-up, biochemical, gel-based ABPP, soluble recombinant form | shares compounds with Fam108B counter | fluorophosphonate probe | inhibition, % at 20 µM | 44% of 260 active; in the data active = inhibition above about 40%
GSTO1 inh conf: GSTO1 inhibitor hit confirmation, counter-screen for RBBP9 inhibitor project, biochemical, fluorescence polarization, triplicate; inhibition, % at 5.96 µM; 54% of 2,400 active; shares compounds with GSTO1 inh; recombinant GSTO1, probe fluorescence polarization; AID 2176, 2009;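 active = inhibition above the primary screen's cutoff, its mean inhibition plus 3 SD, cut at about 35% in these data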;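 note: loss of polarization as inhibitors block binding of rhodamine sulfonate ester activity probe; 0% = GSTO1 with DMSO and 100% = wells lacking GSTO1 enzyme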
pPAFAH confirm: pPAFAH (PLA2G7) enzyme inhibitors, confirmation, biochemical, fluorescence polarization, human | 72% of 2,300 active | AID 463230, 2010 | recombinant pPAFAH, FP-Rh probe fluorescence polarization | inhibition, % at 3.39 µM | shares compounds with pPAFAH FP inh;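 active = mean inhibition of the triplicate above the hit cutoff set for the earlier primary screen, cut at about 25% in these data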;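 note: 0% = enzyme with DMSO and 100% = wells lacking pPAFAH enzyme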
PAD4 FP conf: human PAD4 inhibitors, confirmation, biochemical, fluorescence polarization; AID 488796, 2010; inhibition, % at 6.36 µM; 28% of 1,200 active; shares compounds with PAD4 inh; recombinant PAD4, RCA probe fluorescence polarization;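 active = mean inhibition across replicates above the hit cutoff set by the earlier primary screen, cut at about 15% in these data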;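 note: inhibitors block active-site labeling by the probe so polarization falls; 0% = PAD4 with probe and DMSO and 100% = probe without PAD4 enzyme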
Numbers without * were called inactive; / = no result given. An excerpt weighted towards active compounds, which were near 2.3% of everything screened.

SMILES	PAD4 inh	GSTO1 inh	pPAFAH FP inh	Fam108B counter	PME-1 inh	Fam108b inh conf	others
OCCNc1c2c(nc3ccccc13)CCCC2	-4	3	-3	-1	-12	/
O=C1C2CCN(CC2)C12CC2c1ccc(C(F)(F)F)cc1 (stereo not given)	-3	-7	-1	0	-2	/
O=c1[nH]c(O)c(/C=C2/C=CC(c3cc(Cl)ccc3Cl)=N2)c(=O)[nH]1	-3	23	10	27*	6	20*
C/C(=N\NC(=O)c1ccccc1O)c1c(O)n(C2CCCCC2)c(=O)[nH]c1=O	-4	4	26*	19*	-13	21*
COc1cccc(C(=O)C2CN(C)CC2c2ccc(Cl)cc2)c1 (stereo not given)	-1	11	6	9	1	/
O=C1C(=O)c2ccccc2-c2ccccc21	82*	90*	7	64*	37*	65*	Fam108b inh=15;GSTO1 inh conf=94*;PAD4 FP conf=76*
Cc1cc(N2CCNCC2)nc2ccccc12	6	-1	-4	-5	1	/
COc1ccc(OC)c(N2C(=O)/C(=C/c3ccco3)C(=O)NC2=S)c1	-4	-2	87*	82*	39*	14
COc1ccccc1N1C(=O)NC(=O)/C(=C/c2ccc3c(c2)Cc2ccccc2-3)C1=O	-4	13	9	-2	-2	/
CNc1ccc2nc3ccccc3[n+](C)c2c1	108*	101*	88*	102*	116*	67*	Fam108b inh=15;GSTO1 inh conf=62*;pPAFAH confirm=81*;PAD4 FP conf=92*
CSCc1nnc2n1-c1ccc(Cl)cc1C(c1ccccc1)=NC2	1	5	-1	5	-4	/
CCOc1ccc(N2C(=O)/C(=C/c3ccc(C)o3)C(=O)NC2=S)cc1	-14	13	15	1	-3	/
OC(CCNCCc1c[nH]c2ccccc12)C(F)(F)F (stereo not given)	1	-1	-1	0	-1	/
CC1(O)CCN2C(=O)CCc3cccc1c32 (stereo not given)	-6	/	3	/	-5	/
CCn1nc(-c2ccccc2)nc2c(=O)n(C)c(=O)nc1-2	68*	90*	9	65*	42*	86*	Fam108b inh=0;GSTO1 inh conf=92*;PAD4 FP conf=-4
NC(N)=N/N=C/c1ccc(N(c2ccccc2)c2ccccc2)cc1	2	9	11	19*	16	19*
CC(C)OCCCNC(=O)c1c(N)n(Cc2cccs2)c2nc3ccccc3nc12	52*	60*	14	19*	22	7	GSTO1 inh conf=-8;PAD4 FP conf=2
CN(C)CCSCc1nnc2n1-c1ccc(Cl)cc1C(c1ccccc1Cl)=NC2	1	-2	-2	-2	-2	/
COc1ccc(C(O)P(=O)(OC(C)C)OC(C)C)cc1 (stereo not given)	0	0	0	0	-1	/
CN1C(=O)/C(=C/C=C/c2ccco2)C(=O)NC1=S	-13	17	14	-1	-20	/
CC(=O)c1ccc2c(c1)C1C(Cl)C(Sc3ccccc3[N+](=O)[O-])CC1C(c1ccccc1)N2 (stereo not given)	-9	7	19	38*	70*	-6
Cc1cc(/C=C2\C(=O)NC(=O)N(Cc3ccccc3Cl)C2=O)c(C)n1-c1ccc(C(=O)O)cc1	-13	-4	11	8	-3	/
Cc1nc2c(=O)n(C)c(=O)nc-2n(C)n1	77*	98*	4	66*	36*	82*	Fam108b inh=5;GSTO1 inh conf=96*;PAD4 FP conf=69*
O=C1NC(=S)N(C2CC2)C(=O)/C1=C/c1ccc2c(c1)CCN2CCCCl	-6	56*	15	0	-7	/	GSTO1 inh conf=63*
CC(C)C[C@H]1C(=O)N2CCC[C@H]2[C@]2(O)O[C@](NC(=O)[C@@H]3C=C4c5cccc6[nH]cc(c56)C[C@H]4N(C)C3)(C(C)C)C(=O)N12	7	51*	15	16	8	/	GSTO1 inh conf=6
SMILES	PAD4 inh	GSTO1 inh	pPAFAH FP inh	Fam108B counter	PME-1 inh	Fam108b inh conf	others
COc1ccc(OC)c(N2C(=O)NC(=O)/C(=C/c3ccc([N+](=O)[O-])s3)C2=O)c1	-11	24	62*	46*	0	8	pPAFAH confirm=58*
COc1ccccc1NC1(C#N)CCCCC1	-1	3	2	1	5	/
CN1CC(C(=O)c2cccc(C(F)(F)F)c2)C(c2ccc(Cl)cc2)C1 (stereo not given)	1	6	6	20*	9	-12
CCC(CO)NC(=O)C1C=C2c3cccc4[nH]cc(c34)CC2N(C)C1 (stereo not given)	-3	11	4	1	1	/
C/C(=N\NC(=O)c1ccccc1O)c1c(O)n(Cc2ccccc2)c(=O)[nH]c1=O	-3	23	25*	21*	4	82*	Fam108b inh=0
CC(C)n1nnnc1CN1CCN(C)CC1	2	2	-3	11	-4	/
CCN1C(=O)/C(=C/c2ccc3c(c2)CCN3CCCCl)C(=O)NC1=S	-5	56*	19	5	-1	/	GSTO1 inh conf=70*
CC1Oc2cc3c(-c4c(O)cc(O)c5c(O)c6c(cc45)OC(C)C(C)C6=O)c(O)cc(O)c3c(O)c2C(=O)C1C (stereo not given)	-7	73*	91*	41*	28*	37*	Fam108b inh=35;GSTO1 inh conf=60*
C[n+]1c2ccccc2nc2ccc(NCCO)cc21	84*	69*	72*	72*	71*	42*	Fam108b inh=0;GSTO1 inh conf=46*;pPAFAH confirm=58*
COC(=O)C(O)(c1ccc(NC(=O)Oc2ccccc2)cc1)C(F)(F)F (stereo not given)	-2	-3	1	0	-5	/
CN1C(=O)C(Cc2ccsc2)C(=O)N(C)C1=O	-1	11	5	2	3	/
CCCCCCCC(=O)NC(Oc1ccccc1[N+](=O)[O-])C(Cl)(Cl)Cl (stereo not given)	-3	6	3	1	5	/

Compound activity (PubChem BioAssay)
